Hits are enriched below; roughly 7.3% of the tested compounds scored in any of these assays.
FMDV antiviral – High Throughput Screening for Foot and Mouth Disease Virus Antivirals. Potency, µM (highest dose often 57.9 µM), most hits filed as inhibitors. AID 1159524, 2015. FMDV antiviral cell-based qHTS. hit rate 1.2% among 410,000; calls by dose curve; tested in HEK293T cells; note: read-out not given here; nearly all actives have a fitted effect of over 45% in size
Vaccinia mCherry – qHTS for Stage-Specific Inhibitors of Vaccinia Orthopoxvirus: mCherry Reporter Primary qHTS | Vaccinia virus mCherry reporter infection, fluorescence | Potency, µM (top dose mostly 36.5 µM), usual class: inhibitors | hit rate 0.63% among 310,000; calls by dose curve; tested in A549 cells; note: nearly all actives have a fitted effect of over 35% in size
HCV inh – qHTS Assay for Inhibitors of Hepatitis C Virus (HCV); Huh7.5.1 HCVcc-Cre infection, luciferase reporter, 44 h; Potency, µM (highest dose often 41.8 µM), most hits filed as inhibitors; hit rate 3.4% among 340,000; AID 651820, 2012; active = well fitted inhibition curve with a large enough effect; inconclusive = small, poorly fitted or top-dose-only effect, or another doubt; inactive = no such curve, though single readings can be large or run the other way
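1,000 cells/well; 4 h culture; + compound; + HCVcc-Cre (~0.5 moi); 44 h; luciferase substrate, RT 15 min; read 15 sec.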
HCMV inh – qHTS Assay for inhibitors of the human cytomegalovirus (HCMV) | HFF cells, HCMV-luciferase reporter, 72 h; hits give low values | activity change, negative = inhibition, % at 57.5 µM | hit rate 4.5% among 410,000 | AID 1259415, 2018; in the data active = activity change below about -60%; inconclusive = no clear call, values can overlap the other calls; inactive = above about -39%
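Inhibition of viral replication was scored as loss of reporter luminescence in HFFs infected with HCMV-luciferase (MOI 1 PFU/cell) for 72 h; compounds tested at 2 doses, normalized to buffer and Salinomycin controls.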
Vaccinia Venus – qHTS for Stage-Specific Inhibitors of Vaccinia Orthopoxvirus: Venus Reporter Primary qHTS; Vaccinia virus Venus reporter expression, fluorescence; Potency, µM (series often up to 36.5 µM), usual class: inhibitors; hit rate 0.46% among 330,000; AID 720580, 2013; calls by dose curve; tested in A549 cells; note: nearly all actives have a fitted effect of over 30% in size
Hits are given with their value; - = inactive; ? = inconclusive; . = not tested or not shown; + = active, no number; ! = not active in a repeat; [ ] = dose if it differs, or a comment.

SMILES	FMDV antiviral	Vaccinia mCherry	HCV inh	HCMV inh	Vaccinia Venus
CN1CCN(CC(O)COc2ccc(Cl)cc2)CC1 (configuration not stated)	-	-	-	-	-
CCCN(C)C1CN(Cc2cn(Cc3ccc(C)cc3)nn2)S(=O)(=O)C1 (configuration not stated)	-	-	.	-	-
CC(C#N)Sc1ccc(S(=O)(=O)N2CCCCC2)cn1 (configuration not stated)	?	.	-	-	.
CCN(CC(=O)Nc1ccc(OC)cc1)C(=O)c1ccccc1Sc1ccccc1C#N	-	?	22µM	-	-
CCC(C)(C)n1nnnc1C(c1cccnc1)N1CCN(c2cccc(C(F)(F)F)c2)CC1 (configuration not stated)	-	.	-	-	.
CC(C)CCNC(=O)c1cc(C(=O)c2cc(Br)ccc2O)cn(CCC(C)C)c1=O	?	-	?	-72.7	-
CCC1(C)NC(=O)N(/N=C/c2ccc(C)s2)C1=O (configuration not stated)	-	.	-	-98	.
Cc1ccc(C)n1C1C(=O)N(C)c2ccc(OC(F)(F)F)cc21 (configuration not stated)	.	.	.	-	.
CN(C)c1nc2cc3c(cc2cc1CN(CC1CCCO1)C(=O)/C=C/c1cccs1)OCO3 (configuration not stated)	-	-	.	.	-
c1ccc(CN=C2NN=C(c3ccccc3)CS2)cc1	-	-	?	-	-
O=C(Nc1cccc(-c2cnc3ccccc3n2)c1)c1ccccc1	-	.	?	-	.
C(=Cc1cnc2ccccc2n1)c1ccc2c(c1)OCO2	1.8µM	?	.	-81	-
Cc1c(C(=O)Nc2ccccc2Br)oc2ccc(S(=O)(=O)N3CCCCCC3)cc12	-	?	.	-	?
COc1ccc(CCN(C)C(=O)c2cc(S(=O)(=O)NCc3ccccc3)ccc2C)cc1OC	-	-	8.91µM	?	-
Cc1occc1-c1nnc(SCC(=O)Nc2ccc(F)cc2)n1Cc1ccccc1	-	-	?	-	-
COCCNC(=O)C1CCCN(C(=O)c2cc(-c3cccs3)oc2C)CC1 (configuration not stated)	-	-	.	-67	-
CSc1ncccc1C(=O)Nc1ccc2c(c1)OCCO2	-	-	-	-	-
Cc1ccc(-c2c(C(=O)Nc3ccc(F)c(F)c3)oc(=O)c3ccccc23)cc1	-	-	.	-	-
COc1cc(C2Nc3ccccc3-c3nnc(SCc4ccc(C)cc4)nc3O2)cc(OC)c1O (configuration not stated)	22µM	-	.	-	-
COc1c(-c2ccc(O)cc2)oc2cc(O)cc(O)c2c1=O	-	20µM	?	-	?
CCn1nc(C)c(CNC(=O)c2cc(COc3ccc(F)cc3Cl)on2)c1C	?	.	?	-84.9	.
Cc1ccc(Oc2nnc(-c3cccs3)c3ccccc23)cc1	-	-	-	-	-
CCN(CC)S(=O)(=O)c1ccc2c(c1)nc(CCC(=O)Nc1ccc3c(c1)OCO3)n2CC	-	-	-	-68	-
Cc1cc(O)c2c(C)c(CC(=O)N3CCCCC3)c(=O)oc2c1	-	-	.	-	-
O=S(=O)(c1ccc(SCc2ccccc2)nc1)N1CCCC1	-	.	?	-	.
SMILES	FMDV antiviral	Vaccinia mCherry	HCV inh	HCMV inh	Vaccinia Venus
N/C(=N\c1nc(CSc2ccc(Cl)cc2)cc(=O)[nH]1)Nc1cccc2ccccc12	-	-	-	-72.6	-
CCC1CCc2sc(C(=O)NC3CCN(Cc4ccccc4)CC3)cc2C1 (configuration not stated)	-	-	10µM	?	-
O=C(NC(=S)Nc1ccc(N2CCCCC2)cc1)c1ccc2c(c1)OCCO2	-	-	-	?	-
O=C(Nc1ccc(F)c(Cl)c1)c1cc(C2CCCCN2C(=O)CCc2ccccc2)on1 (configuration not stated)	-	-	.	-	-
COc1ccc2nc3oc(C(=O)N4CCN(c5cc(C)ccc5C)CC4)cc3cc2c1	-	-	.	-	-
O=C(Nc1cccc2cccnc12)c1ccccc1Br	-	.	-	-	.
CCN1C(=O)/C(=C\c2nc3ccccc3c(=O)n2CC)c2ccccc21	25µM	-	-	-94	-
CC(=O)Nc1ccc2nc(-c3ccncc3)[nH]c2c1	-	.	-	-	.
CCN1C(=O)C(Cc2nc3ccccc3c(=O)n2-c2ccccc2)c2cc(Br)ccc21 (configuration not stated)	?	-	.	-70	-
CCOC(=O)CSc1nc2sc(C)c(C)c2c(=O)[nH]1	-	-	-	-	-
Cc1c(NC(=S)N/N=C/C=C/c2ccccc2)c(=O)n(-c2ccccc2)n1C	-	-	-	-	-
CC1CCCCN1CCNC(=O)c1ccc2c(=O)n(Cc3ccc(Cl)cc3)c(=S)[nH]c2c1 (configuration not stated)	-	-	2.2µM	-	?
O=C(c1ccc([N+](=O)[O-])s1)N1CCN(c2ccccc2)CC1	-	-	?	-96	?
O=c1[nH]sc2cc(F)ccc12	-	-	?	-98.2	-
Cn1cnc2c(ncn2[C@@H]2O[C@H](CO)[C@@H](O)[C@H]2O)c1=N	-	-	.	.	-
O=C(COC(=O)Cn1nnc(-c2ccccc2)n1)Nc1cc(F)ccc1F	-	-	-	-	-
CCC(=O)c1cn(CC(=O)NCc2cccnc2)c2ccccc12	.	-	-	-	-
CCOCCCn1cc(C(=O)c2cc(Br)ccc2O)cc(C#N)c1=O	-	-	-	-	-
CCOc1ccc2nc(C)cc(Nc3ccccc3OCC)c2c1	-	-	.	?	-
O=C(Nc1ccc(Nc2ccccc2)cc1)C(Cl)Cl	-	?	?	-64	?
O=[N+]([O-])c1cccc(CSC2=NCCN2S(=O)(=O)c2ccccc2)c1	?	.	-	-74	.
Cc1cc(C#Cc2c(-c3ccccc3)n(C)c3ccccc23)ccc1F	-	-	-[8.37 µM]	-	-
COc1ccc(C)cc1NS(=O)(=O)c1c(C(=O)N2CCCCCC2)c(C)n(C)c1C	-	-	.	-	-
CC1CCc2c(sc3nc(C(C)(C)C)nc(N4CCN(C(=O)CCl)CC4)c23)C1 (configuration not stated)	20µM	-	?	-103	?
COc1ccc(-c2nc3cnc(OC)nc3n(-c3ccccc3)c2=O)cc1	-	.	.	.	.
CCS(=O)(=O)c1ccc2oc(SCC(=O)NCc3ccccc3)nc2c1	-	-	-	-	-
COc1cccc(NC(=O)Nc2ccc3snnc3c2)c1	-	-	.	-	?
CCO[C@H]1OC(C(=O)N2CCN(C)CC2)=C[C@@H](C(C)(C)C)[C@@H]1CCCO	-	-	?	-	-
CC(=O)Nc1cc(NC(C)=O)cc(-c2nc3ccccc3[nH]2)c1	39.8µM	?	-	-107.6!	-
CCOC(=O)C1=C(C)NC(C)=C(C(=O)OCC)C1C(=O)OCC(=O)NC1(C#N)CCCCC1	-	-	?	-	-

From PubChem BioAssay
